Results filed as inconclusive are left out. Calls follow the shape of the dose curve; as a rule, active = well fitted curve in either direction with a large enough effect (not every such curve was filed as active); inconclusive = small, poorly fitted or top-dose-only effect, or another doubt; inactive = flat fitted curve, though single readings scatter.
target: Mitogen-activated protein kinase 10 (Mus musculus) (UniProt Q61831); test: JNK3 AlphaScreen Assay (AID 530); settings: JNK3 lysate, c-Jun phosphorylation; series mostly up to 57.1 µM; activity change, negative = inhibition: at the top concentration;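 also: kinase came from lysate of stimulated human HepG2 cells; signal reports phosphorylation of biotinylated GST-cJun 1-79 at Ser73 with 10 µM ATP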
How it was run: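 Room-temperature AlphaScreen kinase assay; pre-activated HepG2 lysate as JNK3 source, biotin-GST-cJun(1-79) substrate, 10 uM ATP, compound 15 min preincubation.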
% is scaled to controls: 0 for no effect and ±100 for the full control effect.

Activity change, negative = inhibition, inactive:
COC(=O)[C@@]1(Cc2ccc(OC)cc2)[C@H]2c3cc(C(=O)N(C)C)n(Cc4cc(C)n(C)n4)c3C[C@H]2CN1C(=O)c1ccccc1 -12.5%
CCC/C=C(\CCC)C(NC(=O)OCC(C)C)c1ccccc1 (stereo not drawn) 6.03%
C[C@@H](C(=O)Nc1ccc2ccccc2c1)[C@H]1C[C@]1(C)[C@H](NC(=O)c1ccccc1)c1ccccc1 -5.69%
C[C@@H](C(=O)Nc1ccc2ccccc2c1)[C@H]1C[C@]1(C)[C@H](NS(=O)(=O)c1ccccc1)c1ccccc1 2.02%
O=C(NCc1cccc2ccccc12)[C@H]1C[C@@H]1[C@H](NP(=O)(c1ccccc1)c1ccccc1)c1ccccc1 -10.5%
Cc1cc(C(=O)N[C@H](c2ccccc2)[C@@]2(C)C[C@@H]2[C@@H](C)C(=O)Nc2ccc3ccccc3c2)no1 -3.56%
COC(=O)[C@@]1(Cc2ccc(F)cc2)[C@H]2c3cc(C(=O)N(C)C)n(CCc4ccc(O)c(O)c4)c3C[C@H]2CN1C(=O)c1ccccc1 -11.6%
COC(=O)C1(CC(C)C)C=C2C(=C(C)C(=O)C2C)CN1 (stereo not drawn) 2.04%
COC(=O)[C@@]1(Cc2ccccc2)[C@H]2c3cc(C(=O)N(C)C)n(Cc4ccccn4)c3C[C@H]2CN1C(=O)c1ccccc1 -10.3%
COC(=O)[C@@]1(Cc2ccc(F)cc2)[C@H]2c3cc(C(=O)N(C)C)n(CCSCCO)c3C[C@H]2CN1C(=O)c1ccccc1 -6.26%
COc1ccc(CNC(=O)[C@H](C)[C@H]2C[C@]2(C)[C@H](NC(=O)OCc2ccccc2)c2ccccc2)cc1OC 0.882%
Cc1ccc(CNC(=O)[C@@H]2C[C@H]2[C@@H](NP(=O)(c2ccccc2)c2ccccc2)c2ccccc2)o1 -8.25%
O=C(NCc1ccccn1)[C@H]1C[C@@H]1[C@H](NP(=O)(c1ccccc1)c1ccccc1)c1ccccc1 -0.953%
COC(=O)[C@@]1(Cc2ccc(OC)cc2)[C@H]2c3cc(C(=O)N4CCCC4)n(Cc4cc(C)n(C)n4)c3C[C@H]2CN1C(=O)c1ccccc1 -18.4%
COC(=O)[C@@]1(Cc2ccccc2)[C@H]2c3cc(C(=O)N4CCCC4)n(CCSCCO)c3C[C@H]2CN1C(=O)c1ccccc1 -11.2%
C[C@@H](C(=O)Nc1ccc2ccccc2c1)[C@@H]1C[C@@]1(C)[C@@H](NC(=O)c1cccnc1)c1ccccc1 -5.57%
COC(=O)[C@@]1(Cc2ccc(F)cc2)[C@H]2c3cc(C(=O)N4CCCC4)n(CCc4c[nH]c5cc(F)ccc45)c3C[C@H]2CN1C(=O)c1ccccc1 -19.6%
COC(=O)[C@@]1(Cc2ccc(OC)cc2)[C@H]2c3cc(C(=O)N(C)C)n(Cc4ccc(Cl)c(C(F)(F)F)c4)c3C[C@H]2CN1C(=O)c1ccccc1 -15.3%
COC(=O)[C@@]1(Cc2ccc(F)cc2)[C@H]2c3cc(C(=O)N(C)C)n(Cc4ccccn4)c3C[C@H]2CN1C(=O)c1ccccc1 -8.97%
COC(=O)[C@@]1(Cc2ccc(OC)cc2)[C@H]2c3cc(C(=O)N(C)C)n(CCc4c[nH]c5ccc(O)cc45)c3C[C@H]2CN1C(=O)c1ccccc1 -2.24%
COC(=O)[C@@]1(Cc2ccc(OC)cc2)[C@H]2c3cc(C(=O)N(C)C)n(CCc4ccc(O)c(OC)c4)c3C[C@H]2CN1C(=O)c1ccccc1 -6.71%
COC(=O)[C@@]1(Cc2ccc(OC)cc2)[C@H]2c3cc(C(=O)N(C)C)n(CCc4ccc(OC)c(Br)c4)c3C[C@H]2CN1C(=O)c1ccccc1 -24.9%
CS(=O)(=O)c1ccc(CNC(=O)[C@@H]2C[C@H]2[C@@H](NP(=O)(c2ccccc2)c2ccccc2)c2ccccc2)cc1 -6.13%
C[C@@H](C(=O)NCC1CC1)[C@@H]1C[C@@]1(C)[C@@H](NC(=O)OCc1ccccc1)c1ccccc1 -1.26%
COC(=O)[C@@]1(Cc2ccc(OC)cc2)[C@H]2c3cc(C(=O)N4CCCC4)n(Cc4cc(F)c(F)c(F)c4)c3C[C@H]2CN1C(=O)c1ccccc1 -25.8%
Cc1cc(CNC(=O)[C@H](C)[C@@H]2C[C@@]2(C)[C@@H](NC(=O)OCc2ccccc2)c2ccccc2)nn1C 2.17%
COC(=O)Cn1c(C(=O)N(C)C)cc2c1C[C@H]1CN(C(=O)c3ccccc3)[C@@](Cc3ccc(F)cc3)(C(=O)OC)[C@@H]21 -10.4%
COC(=O)[C@@]1(Cc2ccc(OC)cc2)[C@H]2c3cc(C(=O)N4CCCC4)n(Cc4ccc(O)c(OC)c4)c3C[C@H]2CN1C(=O)c1ccccc1 -15.5%

Source: PubChem BioAssay (NCATS)
